This is part of a sample that, as a whole, favours compounds with a hit. Of some 79,000 tested, about 15% had one in any assay. Active and inactive are the calls of the source. No stated cut-off is given here; in the data, active means growth inhibition above about 70%; inactive means the rest.
Experiment: NCI Yeast Anticancer Drug Screen. Data for the sgs1 strain (AID 173);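 further: 0% = growth of vehicle-only control cultures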
Settings: S. cerevisiae sgs1 mutant, at 33.0 µM, stronger effect = higher value
Summary of the method: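 Growth of a yeast strain bearing a defined genetic alteration is measured after compound treatment. Inhibition is expressed relative to vehicle-only controls.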

| SMILES | growth inhibition |
| --- | --- |
| Cc1cccc2c(C(O)CBr)cc(-c3ccc(Cl)cc3)nc12 (configuration not stated) | 96% (active) |
| CC1=C(SCCO)C(=O)c2ccccc2C1=O | 40% (inactive) |
| CC(/C=C/c1ccc2c(c1)OCO2)[N+](=O)[O-] (configuration not stated) | 99% (active) |
| COC(=O)C1=C(C)NC(C)=C(C(=O)OCCCN2CCC(c3ccccc3)(c3ccccc3)CC2)C1c1cccc([N+](=O)[O-])c1 (configuration not stated) | 98% (active) |
| O=[N+]([O-])c1cc2no[n+]([O-])c2cc1N1CCCCC1 | 99% (active) |
| COC(=O)c1ccc(NCC2=CC(=O)C=CC2=O)cc1O | 97% (active) |
| CCCCCCCCNC(=O)C1=C(C)NC(C)=C(C(=O)NCCCCCCCC)C1 | 3% (inactive) |
| S=C(Nc1ccc(Cl)c(Cl)c1)SCc1ccc2c(c1)OCO2 | 99% (active) |
| O=S(=O)(CCCl)c1ccccc1Cl | 95% (active) |
| Nc1ccccc1CC(O)C(=O)O (configuration not stated) | 83% (active) |
| CN(C)c1ccc(Sc2ccc3nc(N)nc(N)c3c2)cc1 | 17% (inactive) |
| Cc1ccc(S(=O)(=O)Oc2cc(Cl)c(Cl)cc2Cl)cc1 | 0% (inactive) |
| Cc1cc(I)ccc1N | 90% (active) |
| CC(Br)C(=O)c1ccc2cc(Br)c3ccccc3c2c1 (configuration not stated) | 17% (inactive) |
| O=C(Nc1ccccc1)OCCc1ccc(Cl)c(Cl)c1 | 22% (inactive) |
| CC1(Cl)CC(O)C2(CC1Br)C1(C)OC1C1OC1(Br)C2(C)C (configuration not stated) | 78% (active) |
| Cc1cc(O)cc(O)c1N=Nc1ccc([N+](=O)[O-])cc1 | 32% (inactive) |
| CC1=NN(c2cccc(Cl)c2)C(=O)C1 | 4% (inactive) |
| C(CCSC1=NCCN1)CSC1=NCCN1 (tested in a mixture with another compound) | 99% (active) |
| CCCCCCCCCCC(=O)Cl | 25% (inactive) |
| COC1C=COC2(C)Oc3c(C)c(O)c4c(c3C2=O)/C(=N/C2CCC(O)OC2C)C=C(NC(=O)/C(C)=C\C(=O)C2CC2C(O)C(C)C(O)C(C)C(OC(C)=O)C1C)C4=O (configuration not stated) | 37% (inactive) |
| S=c1[nH]nc(Nc2ccc(Cl)cc2)s1 | 37% (inactive) |
| O=C1CSC(/C=C/c2ccccc2)N1c1ccc(-c2ccc(-n3c(-c4ccccc4)nc4ccccc4c3=O)cc2)cc1 (configuration not stated) | 17% (inactive) |
| O=C1C=CC(=O)N1c1ccc2c(c1)Cc1cc(NC(=O)C(F)(F)F)ccc1-2 | 79% (active) |
| Oc1ccc2ccccc2c1C(c1ccc(Cl)cc1)c1c(O)ccc2ccccc12 | 38% (inactive) |
| C[CH2][Sn]([CH2]C)([O]C(=O)C(OC(C)=O)c1ccccc1)[O]C(=O)C(OC(C)=O)c1ccccc1 (configuration not stated) | 78% (active) |
| Cc1ccc2ccc(O)cc2c1 | -19% (inactive) |
